Measured values reported in PubChem BioAssay AID624330 (Southern Research Specialized Biocontainment Screening …, 2012).
Out of some 340,000 compounds screened, about 2,100 (0.62%) were called active. Only a sample is shown. Results with a measured potency or affinity are listed apart. A number with no mark means an inactive call.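 Rule for the calls: active = first-screen hits whose inhibition reached a set limit at any dose in the follow-up dose series; inconclusive = inhibition above the set first-screen limit but never retested; inactive = the rest.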

The compounds below were run against Rac GTPase-activating protein 1 (Homo sapiens) (UniProt Q9H0H5) (assay: MgcRacGAP GTPase-activating activity inhibitors, confirmation, biochemical, ADP Hunter fluorescence, primary and confirmatory (AID 624330;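 note: fluorescence reports GDP produced by GAP-driven GTP hydrolysis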)). Details: MgcRacGAP-stimulated Rac1 GTP hydrolysis, at 30 µM, hits give high values, GST-tagged Rac1 F28L mutant substrate.
Rac GTPase-activating protein 1 (Homo sapiens), sequence (Q9H0H5 whole entry, looked up): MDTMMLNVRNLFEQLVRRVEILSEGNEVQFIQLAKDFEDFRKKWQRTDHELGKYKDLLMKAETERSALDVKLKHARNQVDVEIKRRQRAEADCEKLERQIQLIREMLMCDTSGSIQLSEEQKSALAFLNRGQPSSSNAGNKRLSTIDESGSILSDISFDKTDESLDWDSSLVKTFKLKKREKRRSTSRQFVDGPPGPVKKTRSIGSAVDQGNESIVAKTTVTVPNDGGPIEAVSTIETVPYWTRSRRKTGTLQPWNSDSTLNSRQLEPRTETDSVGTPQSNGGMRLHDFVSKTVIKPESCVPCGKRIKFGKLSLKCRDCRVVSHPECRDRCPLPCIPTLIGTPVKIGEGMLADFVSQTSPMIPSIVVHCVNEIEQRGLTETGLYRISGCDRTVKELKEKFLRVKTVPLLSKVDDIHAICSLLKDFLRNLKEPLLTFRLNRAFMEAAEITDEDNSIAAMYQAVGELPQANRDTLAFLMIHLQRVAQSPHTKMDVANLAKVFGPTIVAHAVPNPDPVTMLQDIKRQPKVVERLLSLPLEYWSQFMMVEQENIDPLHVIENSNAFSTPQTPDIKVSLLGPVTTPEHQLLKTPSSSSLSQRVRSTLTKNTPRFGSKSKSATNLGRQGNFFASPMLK
`COc1cc(C)c(S(=O)(=O)Nc2ccccc2F)cc1C` showed an inhibition of 0.77%.
In the case of `CCn1nc(C(=O)NCc2nnc3ccccn23)c2ccccc2c1=O`, the inhibition is reported as 2.43%.
`CCOC(=O)C1CN(S(=O)(=O)c2ccc(OC)cc2)c2cc(S(=O)(=O)CC)ccc2O1` (configuration not stated) gave an inhibition of -8.53%.
Compound `CC1=NN(C(N)=S)C(=O)C1N=Nc1ccc(Cl)cc1` (configuration not stated) has an inhibition of 13.3%.
With `CC1=NN(C(N)=S)C(=O)C1N=Nc1ccc(Br)cc1` (configuration not stated) the inhibition was 12.4%.
Work on `CCC(C)NC(=O)CS(=O)Cc1nc(-c2cccc(C)c2)oc1C` (configuration not stated) yielded an inhibition of 2.8%.
`CCn1cc(C(=O)N2CCN(c3ccccn3)CC2)c2cc(OC)c(OC)cc2c1=O` was tested, and the inhibition was -4.67%.
Compound `CC1=C(C(N)=O)C(c2ccc(Cl)c(Cl)c2)n2ncnc2N1` (configuration not stated) has an inhibition of 3.56%.
`CN1CCN(c2c(/C=N/O)c3ccccc3n2C)CC1` gave an inhibition of 28.5%.
`Cn1c(N2CCOCC2)c(C=O)c2ccccc21` was tested, and the inhibition was 8.54%.
In the case of `O=C(Nc1ccc(C(=O)O)cc1)/C(=C\c1ccco1)NC(=O)c1ccc(Br)cc1`, the inhibition is reported as 18.2%.
`COc1ccc2c3c(cccc13)C(=O)N(O)C2=O` showed an inhibition of 1.13%.
Work on `COc1ccc2c3c(cccc13)OC2=O` yielded an inhibition of 5.25%.
Compound `COc1ccc(CCNC(=O)c2nnc(Cc3c(F)cccc3Cl)o2)cc1OC` has an inhibition of 3.35%.
In the case of `O=C1OC(Cc2ccccc2)C(c2ccccc2)C1=O` (configuration not stated), the inhibition is reported as 3.8%.
Work on `O=C1N[C@H](Cc2ccccc2)CO1` yielded an inhibition of 3.86%.
With `COc1ccc(Br)cc1C(=O)Nc1cccc(-c2nnc(-c3ccco3)o2)c1` the inhibition was -5.03%.
In the case of `COc1ccc(NC(=O)c2ccc(OC(F)F)cc2)cc1Cl`, the inhibition is reported as -1.44%.
In the case of `O=C(O)c1cc(N/N=C/c2c[nH]c3ccccc23)ccc1Cl`, the inhibition is reported as 23.8%.
`COc1ccc2c(/C=N/NS(=O)(=O)c3ccc(C)cc3)c[nH]c2c1` gave an inhibition of 11.2%.
In the case of `COc1ccc(C(=O)N/N=C/c2c[nH]c3ccccc23)cc1`, the inhibition is reported as 16.4%.
`O=C(O)c1ccc(S(=O)(=O)NN=Cc2c[nH]c3ccccc23)cc1` was tested, and the inhibition was 14.2%.
Compound `COc1ccc(S(=O)(=O)N2CCCCC2)cc1NC(=O)CCc1cc(OC)c(OC)c(OC)c1` has an inhibition of 2.57%.
Work on `O=C(COC(=O)Cc1c(Cl)cccc1Cl)Nc1ccccc1-c1ccccc1` yielded an inhibition of 1.56%.
`O=C(O)C1CC(c2ccccc2)=Nc2ccccc2S1` (configuration not stated) was tested, and the inhibition was 6.83%.
With `CC1(C)CC(=O)C(Sc2ccccc2)=C(O)C1` the inhibition was -4.47%.
Work on `CCOC(=O)Nc1ccc2c(c1)nc1n2CCN(CCOC)C1` yielded an inhibition of 8.24%.
